Assay outcomes deposited in PubChem BioAssay by National Center for Advancing Translational Sciences (NCATS).
Pol iota inh: DNA polymerase iota (human) inhibition; Q9UNA4; Pol iota fluorescent replication assay, 10 min; Potency, µM (series often up to 115 µM), without a hit: top-dose activity, negative = inhibition, hits mostly inhibitors; actives 1% (n = 390,000); AID 588590
Target sequence (Q9UNA4 whole entry, looked up): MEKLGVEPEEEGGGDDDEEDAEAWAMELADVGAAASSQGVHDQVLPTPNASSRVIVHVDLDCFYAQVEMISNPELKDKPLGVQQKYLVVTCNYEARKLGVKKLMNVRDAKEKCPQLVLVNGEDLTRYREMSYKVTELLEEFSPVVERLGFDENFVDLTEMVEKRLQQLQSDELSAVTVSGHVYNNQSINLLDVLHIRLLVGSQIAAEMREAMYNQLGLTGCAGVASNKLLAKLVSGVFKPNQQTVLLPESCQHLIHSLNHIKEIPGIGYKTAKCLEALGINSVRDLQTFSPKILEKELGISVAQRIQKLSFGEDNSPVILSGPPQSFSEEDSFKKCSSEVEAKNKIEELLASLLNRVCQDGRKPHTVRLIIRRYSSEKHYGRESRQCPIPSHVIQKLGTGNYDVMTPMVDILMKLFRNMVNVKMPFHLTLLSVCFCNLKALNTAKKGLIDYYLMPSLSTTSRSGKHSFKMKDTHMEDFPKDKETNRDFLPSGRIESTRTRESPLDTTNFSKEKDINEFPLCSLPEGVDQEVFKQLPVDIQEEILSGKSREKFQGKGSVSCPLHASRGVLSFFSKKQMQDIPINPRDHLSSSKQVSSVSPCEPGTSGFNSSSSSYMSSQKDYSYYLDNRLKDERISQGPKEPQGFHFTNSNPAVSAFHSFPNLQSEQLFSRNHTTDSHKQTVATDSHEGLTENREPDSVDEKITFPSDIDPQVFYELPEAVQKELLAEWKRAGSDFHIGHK
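Fluorescent replication assay read twice, at 0 min and 10 min after adding 50 nM (final) substrate. Enzyme (10 nM) and compounds were first incubated 15 min at room temperature; enzyme-free buffer wells were negative controls.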
Pol beta inh: blocks human DNA polymerase beta activity | P06746 | Pol beta primer extension/strand displacement, fluorescence kinetic | Potency, µM (series often up to 114 µM), inactives show at the highest dose activity change, negative = inhibition, most hits filed as inhibitors | actives 1.3% (n = 340,000) | AID 485314; also: % is scaled to controls: 0 for no effect and ±100 for the full control effect
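Values derive from four-parameter Hill fits of normalized kinetic data: reads at 0 and 10 min following addition of 50 nM substrate to 10 nM Pol beta preincubated 15 min with compound.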
POLH inh: DNA polymerase eta (human) inhibition; actives 1.2% (n = 390,000); Q9Y253; recombinant Pol eta, fluorescent DNA replication assay; Potency, µM (titrated, usually from 114 µM), inactives show at the highest dose activity change, negative = inhibition, usual class: inhibitors; AID 588591; also: % is scaled to controls: 0 for no effect and ±100 for the full control effect
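Fluorescent replication assay: 50 nM final substrate added after a 15 min room-temperature compound preincubation with 10 nM enzyme. Signal taken at 0 min and again at 10 min.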
POLK inh: blocks human DNA polymerase kappa activity; Q9UBT6; purified Pol kappa, fluorescent DNA synthesis assay, 10 min; Potency, µM (titrated, usually from 107 µM), inactives show at the highest dose activity, negative = inhibition, most hits filed as inhibitors; actives 0.53% (n = 400,000); also: % is scaled to controls: 0 for no effect and ±100 for the full control effect
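First, compounds were pin-transferred onto 10 nM Pol kappa. After 15 min at room temperature, substrate was added to 50 nM final. Fluorescence was then measured kinetically at 0 and 10 min.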
L3MBTL1 block: inhibitors of human L3MBTL1; Potency, µM (highest dose often 57.1 µM), for inactives: at the highest dose activity, negative = inhibition, hits mostly inhibitors; actives 0.66% (n = 230,000); AlphaScreen L3MBTL1–H3K9me1 peptide binding; also: % is scaled to controls: 0 for no effect and ±100 for the full control effect; nearly all actives have a fitted effect of over 60% in size
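L3MBTL1 50 nM + b-AHA-H3(1-15)K9me1 75 nM, 30 min RT; compound added, 30 min RT; streptavidin donor/Ni-chelate acceptor beads 10 ug/mL each final, 30 min RT dark; AlphaScreen read.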
* marks the source's active call; other numbers are inactive results; ? = inconclusive; . = not tested or not shown; [ ] = dose if it differs, or a comment. Shown are actives, neighbours in structure and some others; about 2.4% of the full set was active somewhere. Calls follow the shape of the dose curve; as a rule, active = well fitted curve in the direction sought with a large enough effect; inconclusive = small, poorly fitted or top-dose-only effect, or another doubt; inactive = no such curve, though single readings can be large; an effect the other way counts as inactive or inconclusive. Potency is read from the fitted curve at half-maximal effect.

SMILES	Pol iota inh	Pol beta inh	POLH inh	POLK inh	L3MBTL1 block
Cn1ncc(N=Cc2c(O)ccc3ccccc23)c1C(=O)Nc1cccc(Cl)c1	?	1.2%	50.1µM*	-10.4%	3.1%
O=C(COc1ccc(/C=N/NC(=O)c2ccncc2)cc1)Nc1cccc([N+](=O)[O-])c1	?	-8.0%	9.9%	-4.5%	.
Cc1ccc(SCc2ccc(C(=O)NCc3ccncc3)cc2)cc1	28.2µM*	?	?	-2.4%	-23.4%
Fc1ccc(Cn2c(-c3cccc(Br)c3)nc3ccccc32)cc1	0.9%	1.0%	9.3%	-6.1%[60.1 µM]	.
O=Cc1ccccc1C=O	.	.	.	23.8µM*	.
CCCc1cc(=O)[nH]c(-n2[nH]c3c(c2=O)CCCC3)n1	15.8µM*	11.8%	-13.9%	-16.8%	-8.5%
COc1cc(C)ccc1OCCOc1cc(C)ccc1Cl	4.9%	12.6µM*	-26.8%	-8.4%	?
COc1cc([N+](=O)[O-])ccc1-c1ccc(/C=N/NC(N)=O)o1	89.1µM*	?	9.2%	-13.2%	.
CCCCN(C)CCNC(=O)c1c2c(nc3ccccc13)C(=O)N(C1CCCCC1)C2	?	-1.6%	-17.4%	0.1%	.
Cc1ccc(-n2[nH]c(C)c(C=Nc3ccc(S(=O)(=O)Nc4nccs4)cc3)c2=O)cc1	.	4.3%	.	.	-12.0%
Cc1ccc2cc3c(N)c4c(C)ccc(C)c4nc3nc2c1	?	25.1µM*	?	-33.3%	-10.1%
Cc1ccc(NC(=O)CN2C(=O)CCc3ccccc32)cc1C	?	22.4µM*	0.4%	-38.8%	.
COc1ccc(OC)c(NC(=O)c2nc(S(=O)(=O)Cc3ccc(F)cc3)ncc2Cl)c1	?	?	-24.2%	?	.
COc1cccc(N2C(=O)C(c3ccccc3)=C(c3nc4ccccc4s3)C2NC(C)=O)c1 (configuration not stated)	0.9%	89.1µM*	-16.8%	-1.6%	.
CCN(CC)c1ccc2cc(-c3nnc(-c4cccc(Cl)c4)o3)c(=O)oc2c1	89.1µM*	31.2%	-18.1%	?	.
COC(=O)c1cn(CCOc2ccccc2F)c2ccccc12	-0.2%	89.1µM*	-10.6%	-19.9%	.
Cc1cccc(Oc2nc3c(c(=O)n(C)c(=O)n3C)n2Cc2ccccc2)c1C	20.4%	-1.8%	-19.7%	-5.6%	.
COc1cc(/C=N/NC(=O)c2cncc(Br)c2)cc([N+](=O)[O-])c1O	24.0%	-15.4%	30.4%	-9.9%	31.6µM*
CCNC1=C(Cl)C(=O)c2ccccc2C1=O	-2.7%	?	-21.8%	-11.4%	.
Nc1ccc(N)c(C(=O)O)c1	2.51µM*	0.398µM*	1.26µM*	6.31µM*	.
CCOc1c(Cl)cc(C(=O)N(Cc2ccc(N(C)C)cc2)Cc2ccco2)cc1Cl	17.2%	21.7%	.	9.9%	.
Cc1ccc(C)c(SCC(=O)OC/C(O)=C(\C#N)c2nc3ccccc3[nH]2)c1	?	?	44.7µM*	-28.2%	-2.2%
O=C(Nc1ccc(N2CCOCC2)c(S(=O)(=O)Nc2ccc(Cl)cc2)c1)c1ccc(=O)[nH]n1	10µM*	.	20µM*	?	?
COC(=O)C1C(O)CC[C@@H]2CN3CCc4c([nH]c5ccccc45)C3C[C@@H]12 (some centres not stated)	.	.	.	-1.3%[60.1 µM]	.
Cc1ccc(-c2noc(CC(=O)c3ccc([N+](=O)[O-])cc3)n2)cc1	2.5%	.	-6.2%	-9.2%	.
SMILES	Pol iota inh	Pol beta inh	POLH inh	POLK inh	L3MBTL1 block
O=C1/C(=C/c2ccccc2Cl)SC(=S)N1CCC(=O)N1CCCCC1CCO (configuration not stated)	25.1µM*	0.6%	-12.0%	?	.
O=C(c1cc(-c2ccccc2)nc2ccccc12)N1CCOCC1	26.6%	1.4%	-0.3%	2.4%	-5.0%
CN(C)S(=O)(=O)c1cccc(NC(=S)Nc2cccc3cnccc23)c1	2.82µM*	0.6%	-17.0%	-20.3%	-17.2%
COc1cc(OC)c(OC)cc1/C=C/c1cc[n+](C)c2ccccc12	70.8µM*	.	.	89.1µM*	.
CCOc1cc(CNCCSc2nnnn2-c2ccccc2)ccc1OC	2.5%	14.8%	-5.6%	6.5%	.
CSc1cccc(NC(=O)C2CCN(c3nc4ccccc4[nH]3)CC2)c1	14.5%	-2.6%	-12.9%	-3.3%[60.1 µM]	.
Oc1cc(-c2ccc(N3CCCCC3)nc2)cc2cccnc12	56.9%	.	0.1%	11.3%	7.1%
COc1cc(/C=C2/SC(N)=NC2=O)ccc1Oc1ccc([N+](=O)[O-])cc1[N+](=O)[O-]	163.7%	-19.4%	-20.7%	-1.1%	-12.3%
COc1ccc(OCC(=O)Nc2ccccc2Cl)cc1	23.7%	17.8µM*	-2.8%	-0.7%	-10.3%
Oc1ccc2ccccc2c1N=Nc1ccccn1	-2.5%	?	?	-11.4%	10µM*
CC(=O)Nc1cccc(-n2nnc(SCC(=O)Nc3ccc(F)c(Cl)c3)n2)c1	79.4µM*	?	?	-6.6%	7.7%
CC12CCC=CC1C(c1ccc(Br)cc1F)N(Cc1ccccc1)C2=O (configuration not stated)	-14.6%	.	.	-22.6%	.
C=CCn1c(SCC(=O)c2ccc(O)c(O)c2)nnc1-c1cccc(Cl)c1	?	.	15.8µM*	39.8µM*	?
CCN1CCN(c2cc(C)c3cc(NC(=O)c4cc(OC)c(OC)c(OC)c4)ccc3n2)CC1	-24.1%	?	?	-13.5%[60.1 µM]	.
Cc1cc(C)nc(NS(=O)(=O)c2ccc(Br)cc2)n1	41.6%	4.5%	-13.0%	-23.3%	5.2%
O=C1c2cccc3cccc(c23)C(=O)N1Cc1cccnc1	109.4%	-0.6%	-15.1%	0.3%	2.2%
CC1CCC/C(=C\Nc2ccc(O)cc2)C1=O (configuration not stated)	8.91µM*	6.6%	-0.5%	-20.2%	?
COc1ccc(OC)c(/C=C/c2cc3ccccc3c[n+]2C)c1	10.4%	.	.	3.8%	.
Cc1ccc(NC(=O)Cn2c(=O)n(CCC(=O)N3CCc4ccccc4C3)c(=O)c3ccccc32)cc1	-5.4%	8.8%	-5.4%	4.1%	.
O=[N+]([O-])c1ccc(O)c(Nc2ncnc3ccc(Br)cc23)c1	30.4%	?	-11.1%	-13.4%	.
CCCCCCCCCCCCCC(=O)N[C@@H](C)[C@H](O)c1ccccc1	.	.	.	1.2%[19.4 µM]	.
Cc1cccc(CNc2ccnc(-c3cccc(C#N)c3)n2)c1	.	.	.	-17.3%[60.1 µM]	.
O=C(NCC(=O)N1CC=C(c2ccccc2)CC1)c1ccc(F)cc1	90.5%	.	-19.7%	-4.8%	3.0%
Cc1c(Br)c(O)c(Br)c2sc(=O)oc12	6.31µM*	20µM*	?	?	35.5µM*
COCCn1c(C)cc(C(=O)COC(=O)c2ccc([N+](=O)[O-])o2)c1C	?	?	79.4µM*	-26.2%	-17.4%
